# In the supplement of paper PMC10849652:
# The full data set covers some 7,900 targets. This sample favours those with a hit. About 0.6% of all pairs of compound and target were hits. Values without a mark were called inactive.
# Columns and labels:
# Test in all cases: log2 fold change, soluble protein after heating vs DMSO (PISA); higher = thermal stabilisation; K562 cells, 10 uM, 30 min; active = over 0.2 and 3.5 SD of the protein, either way, in both replicates (recomputed)
# [1] = compound: NC(=O)Nc1cc(-c2cccc(F)c2)sc1C(=O)N[C@H]1CCCNC1
# Summary of the method: (§1)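 K562 cells at 2×10^6 cells/mL were treated for 30 min with 10 μM compound, and aliquots were heated for 3 min over 48°C-58°C before pooling. Extraction used PBS with 0.5% NP-40 at 4°C, and soluble protein was the supernatant after 21,000xg for 90 min, measured by TMTpro 16plex LC-MS/MS with channel sums equalised. Thermal stability values, relative to control samples and from duplicates, are log2 fold changes.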
# [2] = compound: NC(=O)c1cnc(N[C@@H]2CCCC[C@@H]2N)nc1Nc1cccc(-n2nccn2)c1
# Summary of the method: as §1
# [3] = compound: NC1(c2ccc(-c3nc4ccn5c(=O)[nH]nc5c4cc3-c3ccccc3)cc2)CCC1
# Summary of the method: as §1
# [4] = compound: NCC(=O)Nc1ccc(-n2nc(C(F)(F)F)cc2-c2ccc3c(ccc4ccccc43)c2)cc1
# Summary of the method: as §1
# [5] = compound: Nc1ccccc1NC(=O)c1ccc(CNC(=O)OCc2cccnc2)cc1 [entinostat]
# Summary of the method: as §1
# [6] = compound: O=C(CCCCCCC(=O)Nc1ccccc1)NO [vorinostat]
# Summary of the method: as §1
# [7] = compound: O=C(CCCCCCNC(=O)c1cnc(N(c2ccccc2)c2ccccc2Cl)nc1)NO [citarinostat]
# Summary of the method: as §1
# [8] = compound: O=C(O)c1ccc2c(c1)nc(Nc1cccc(Cl)c1)c1ccncc12 [silmitasertib]
# Summary of the method: as §1
# [9] = compound: O=C1NC(=O)C(c2cnc3ccccn23)=C1c1cn2c3c(cc(F)cc13)CN(C(=O)N1CCCCC1)CC2
# Summary of the method: as §1
# [10] = compound: c1cc(OCCN2CCCCC2)cc(-c2n[nH]c3ccc(-c4nnc[nH]4)cc23)c1
# Summary of the method: as §1
# UniProt P42338, sequence (P42338 whole entry, looked up): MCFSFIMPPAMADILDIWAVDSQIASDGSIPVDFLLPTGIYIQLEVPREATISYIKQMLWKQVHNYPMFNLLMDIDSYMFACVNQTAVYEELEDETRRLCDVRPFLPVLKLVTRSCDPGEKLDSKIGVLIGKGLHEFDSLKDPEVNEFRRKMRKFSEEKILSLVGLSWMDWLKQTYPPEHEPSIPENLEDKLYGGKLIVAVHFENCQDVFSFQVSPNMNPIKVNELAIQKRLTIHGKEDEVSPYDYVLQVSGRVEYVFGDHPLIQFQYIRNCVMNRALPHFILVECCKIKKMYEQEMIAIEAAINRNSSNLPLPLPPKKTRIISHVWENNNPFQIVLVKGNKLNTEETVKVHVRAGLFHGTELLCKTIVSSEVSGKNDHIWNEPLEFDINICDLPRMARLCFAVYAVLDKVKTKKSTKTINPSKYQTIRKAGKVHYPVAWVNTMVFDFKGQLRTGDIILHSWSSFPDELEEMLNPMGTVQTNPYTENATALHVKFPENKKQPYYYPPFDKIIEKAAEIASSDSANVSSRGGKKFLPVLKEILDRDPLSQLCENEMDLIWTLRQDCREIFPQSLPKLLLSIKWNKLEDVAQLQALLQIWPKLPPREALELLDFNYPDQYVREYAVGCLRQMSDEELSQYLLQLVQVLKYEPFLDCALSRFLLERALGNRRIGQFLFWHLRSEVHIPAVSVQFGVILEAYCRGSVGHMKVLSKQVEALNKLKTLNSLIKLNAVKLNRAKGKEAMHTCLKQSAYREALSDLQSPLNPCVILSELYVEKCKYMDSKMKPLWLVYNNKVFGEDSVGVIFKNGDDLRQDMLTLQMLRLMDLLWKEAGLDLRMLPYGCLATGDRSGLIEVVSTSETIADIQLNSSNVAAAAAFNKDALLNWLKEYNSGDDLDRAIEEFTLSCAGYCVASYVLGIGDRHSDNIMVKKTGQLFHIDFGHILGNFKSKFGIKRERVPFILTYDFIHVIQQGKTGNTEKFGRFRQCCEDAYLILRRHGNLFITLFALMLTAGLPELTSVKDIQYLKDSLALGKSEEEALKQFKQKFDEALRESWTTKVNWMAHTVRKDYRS
# UniProt P54619, sequence (P54619 whole entry, looked up): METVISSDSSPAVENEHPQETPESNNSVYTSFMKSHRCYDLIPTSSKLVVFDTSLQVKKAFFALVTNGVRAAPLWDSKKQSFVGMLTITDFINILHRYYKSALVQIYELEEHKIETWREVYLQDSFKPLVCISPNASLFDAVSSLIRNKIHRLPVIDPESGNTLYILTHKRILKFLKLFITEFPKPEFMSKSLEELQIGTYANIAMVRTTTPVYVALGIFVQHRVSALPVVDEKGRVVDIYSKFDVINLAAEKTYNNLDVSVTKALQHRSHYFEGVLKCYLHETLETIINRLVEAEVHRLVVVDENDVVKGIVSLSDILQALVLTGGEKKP
# UniProt Q15004, sequence (Q15004 whole entry, looked up): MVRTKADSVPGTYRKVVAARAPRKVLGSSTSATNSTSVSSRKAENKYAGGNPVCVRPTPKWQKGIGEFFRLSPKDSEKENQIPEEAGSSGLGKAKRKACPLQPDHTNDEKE
# UniProt Q15054, sequence (Q15054 whole entry, looked up): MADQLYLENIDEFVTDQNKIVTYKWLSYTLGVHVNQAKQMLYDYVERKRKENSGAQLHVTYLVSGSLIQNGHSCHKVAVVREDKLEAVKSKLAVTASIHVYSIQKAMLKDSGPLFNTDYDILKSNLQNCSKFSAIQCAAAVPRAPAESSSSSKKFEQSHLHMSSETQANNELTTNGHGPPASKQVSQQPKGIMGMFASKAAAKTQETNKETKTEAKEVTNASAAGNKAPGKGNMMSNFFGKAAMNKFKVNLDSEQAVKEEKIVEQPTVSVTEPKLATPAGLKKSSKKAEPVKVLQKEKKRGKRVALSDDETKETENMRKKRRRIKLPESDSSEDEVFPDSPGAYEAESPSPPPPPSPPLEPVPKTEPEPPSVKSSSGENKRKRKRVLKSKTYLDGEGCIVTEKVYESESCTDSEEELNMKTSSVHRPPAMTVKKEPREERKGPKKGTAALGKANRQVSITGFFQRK
# UniProt Q15121, sequence (Q15121 whole entry, looked up): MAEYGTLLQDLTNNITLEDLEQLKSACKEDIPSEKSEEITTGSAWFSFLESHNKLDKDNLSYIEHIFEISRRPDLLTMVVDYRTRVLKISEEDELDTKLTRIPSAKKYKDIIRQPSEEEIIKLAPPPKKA
# UniProt P62191, sequence (P62191 whole entry, looked up): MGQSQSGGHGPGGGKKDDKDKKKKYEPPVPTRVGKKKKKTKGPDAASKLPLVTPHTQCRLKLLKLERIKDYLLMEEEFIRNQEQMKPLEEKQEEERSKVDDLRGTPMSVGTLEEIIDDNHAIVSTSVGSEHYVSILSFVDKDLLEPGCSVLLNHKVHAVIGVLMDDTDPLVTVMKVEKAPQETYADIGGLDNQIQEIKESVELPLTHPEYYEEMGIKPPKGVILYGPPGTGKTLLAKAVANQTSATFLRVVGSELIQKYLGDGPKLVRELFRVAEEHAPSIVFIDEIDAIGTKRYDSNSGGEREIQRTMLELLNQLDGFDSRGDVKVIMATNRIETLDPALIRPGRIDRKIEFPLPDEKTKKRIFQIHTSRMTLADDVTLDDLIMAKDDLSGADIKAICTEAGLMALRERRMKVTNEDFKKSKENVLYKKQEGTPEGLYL
# UniProt P0CG38, sequence (P0CG38 whole entry, looked up): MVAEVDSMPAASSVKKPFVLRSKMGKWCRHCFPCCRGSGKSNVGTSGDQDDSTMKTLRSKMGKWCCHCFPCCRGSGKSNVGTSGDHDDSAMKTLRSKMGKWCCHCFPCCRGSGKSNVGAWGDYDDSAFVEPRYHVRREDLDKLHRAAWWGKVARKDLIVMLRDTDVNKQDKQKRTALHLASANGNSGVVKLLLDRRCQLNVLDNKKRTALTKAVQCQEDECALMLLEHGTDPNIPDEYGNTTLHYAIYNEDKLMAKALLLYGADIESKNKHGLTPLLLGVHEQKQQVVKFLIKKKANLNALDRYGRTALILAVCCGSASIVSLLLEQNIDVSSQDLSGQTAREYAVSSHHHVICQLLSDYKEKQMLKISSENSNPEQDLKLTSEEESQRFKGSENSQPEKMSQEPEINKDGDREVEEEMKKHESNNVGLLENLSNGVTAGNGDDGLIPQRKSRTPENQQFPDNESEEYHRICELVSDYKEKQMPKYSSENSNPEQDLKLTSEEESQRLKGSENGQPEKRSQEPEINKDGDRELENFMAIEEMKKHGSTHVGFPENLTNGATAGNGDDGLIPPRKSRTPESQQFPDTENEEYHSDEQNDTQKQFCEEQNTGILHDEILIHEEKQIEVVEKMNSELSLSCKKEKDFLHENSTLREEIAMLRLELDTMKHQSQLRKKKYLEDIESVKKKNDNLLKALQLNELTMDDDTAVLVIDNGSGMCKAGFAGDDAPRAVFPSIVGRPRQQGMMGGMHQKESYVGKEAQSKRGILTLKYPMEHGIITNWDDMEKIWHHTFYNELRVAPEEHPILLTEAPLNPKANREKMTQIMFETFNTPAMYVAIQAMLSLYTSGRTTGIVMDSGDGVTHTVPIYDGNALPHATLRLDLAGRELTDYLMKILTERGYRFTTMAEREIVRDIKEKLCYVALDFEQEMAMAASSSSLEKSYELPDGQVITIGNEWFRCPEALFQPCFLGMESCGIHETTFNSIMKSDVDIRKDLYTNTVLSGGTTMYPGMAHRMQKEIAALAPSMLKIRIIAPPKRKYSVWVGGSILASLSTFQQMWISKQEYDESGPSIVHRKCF
# UniProt O00232, sequence (O00232 whole entry, looked up): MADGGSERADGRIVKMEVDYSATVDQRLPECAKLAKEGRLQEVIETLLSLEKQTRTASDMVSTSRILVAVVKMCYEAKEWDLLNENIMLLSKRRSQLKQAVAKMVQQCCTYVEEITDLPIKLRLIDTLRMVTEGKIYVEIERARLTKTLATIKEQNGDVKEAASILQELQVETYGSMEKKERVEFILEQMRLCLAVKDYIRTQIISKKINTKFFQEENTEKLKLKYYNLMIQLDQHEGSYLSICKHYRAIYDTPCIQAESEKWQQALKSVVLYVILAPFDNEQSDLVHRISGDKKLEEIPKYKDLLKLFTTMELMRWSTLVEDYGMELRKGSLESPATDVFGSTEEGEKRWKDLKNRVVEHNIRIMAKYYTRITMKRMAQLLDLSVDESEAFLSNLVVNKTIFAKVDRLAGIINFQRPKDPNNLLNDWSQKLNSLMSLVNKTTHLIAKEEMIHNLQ
# UniProt Q15366, sequence (Q15366 whole entry, looked up): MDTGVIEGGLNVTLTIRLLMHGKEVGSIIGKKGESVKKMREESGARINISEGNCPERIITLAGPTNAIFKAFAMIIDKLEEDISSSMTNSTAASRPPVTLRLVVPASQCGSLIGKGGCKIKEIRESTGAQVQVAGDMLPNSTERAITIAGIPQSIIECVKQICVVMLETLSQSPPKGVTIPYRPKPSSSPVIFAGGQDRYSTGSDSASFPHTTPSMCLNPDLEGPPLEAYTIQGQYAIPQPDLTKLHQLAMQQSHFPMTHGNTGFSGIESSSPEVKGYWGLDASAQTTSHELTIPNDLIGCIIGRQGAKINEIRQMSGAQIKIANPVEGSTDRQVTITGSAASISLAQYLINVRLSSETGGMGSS
# UniProt Q99541, sequence (Q99541 whole entry, looked up): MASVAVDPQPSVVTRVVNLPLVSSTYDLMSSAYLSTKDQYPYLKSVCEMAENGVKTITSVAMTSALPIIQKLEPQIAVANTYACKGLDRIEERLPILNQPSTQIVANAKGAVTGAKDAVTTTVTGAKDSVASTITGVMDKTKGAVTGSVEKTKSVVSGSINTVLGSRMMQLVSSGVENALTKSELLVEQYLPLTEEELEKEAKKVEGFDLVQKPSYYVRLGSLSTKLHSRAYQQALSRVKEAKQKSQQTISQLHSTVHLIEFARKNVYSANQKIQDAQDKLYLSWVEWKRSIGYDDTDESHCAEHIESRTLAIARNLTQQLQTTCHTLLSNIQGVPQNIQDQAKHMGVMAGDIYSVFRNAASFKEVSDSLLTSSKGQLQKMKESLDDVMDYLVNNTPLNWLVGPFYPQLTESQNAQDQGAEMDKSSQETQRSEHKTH
Target,log2 fold change [1],log2 fold change [2],log2 fold change [3],log2 fold change [4],log2 fold change [5],log2 fold change [6],log2 fold change [7],log2 fold change [8],log2 fold change [9],log2 fold change [10]
PCBP2 isoform 3 (UniProt Q15366),0.001,-0.074,-0.102,-0.088,0.062,0.099,0.104,0.019,-0.015,-0.023
POLD3 (UniProt Q15054),0.035,-0.143,-0.107,-0.108,0.134,-0.008,0.003,-0.022,-0.013,0.109
PPP4R3B (UniProt Q5MIZ7),-0.068,-0.082,-0.069,-0.079,0.047,0.089,0.086,0.077,-0.1,0.087
POLR1A (UniProt O95602),0.044,0.012,-0.208,0.172,-0.012,0.098,0.018,0.033,0.036,0.045
PTGES3 (UniProt Q15185),-0.043,-0.006,-0.123,0.017,0.075,0.002,0.111,-0.002,-0.142,0.054
PLIN2 (UniProt Q99541),0.019,-0.194,-0.353,-0.059,0.077,0.203,0.027,0.035,-0.046,-0.044
POTEI (UniProt P0CG38),-0.058,0.061,0.139,0.124,-0.004,-0.016,-0.009,-0.03,-0.053,-0.004
PPP1R12A (UniProt O14974),-0.428 (active),-0.358,-0.137,-0.012,0.041,0.017,0.078,0.051,-0.01,-0.369
PUF60 (UniProt Q9UHX1),-0.112,-0.029,-0.035,-0.132,0.049,0.028,0.079,-0.098,-0.025,-0.092
PIK3CB (UniProt P42338),-0.057,-0.106,-0.008,-0.102,0.014,0.001,0.003,-0.053,-0.039,-0.049
PIP4P2 (UniProt Q8N4L2),0.02,-0.152,-0.373 (active),-0.024,0.007,0.042,-0.02,0.074,0.082,0.051
PCLAF (UniProt Q15004),-0.007,0.035,0.109,0.012,-0.04,-0.045,0.035,-0.009,0.008,-0.066
PDCD2L (UniProt Q9BRP1),0.058,1.21 (active),-0.018,-0.101,0.036,0.023,0.06,0,-0.092,-0.001
PCBP2 (UniProt F8VRH0),0.187,-0.017,-0.175,0.013,0.051,0.247,0.006,-0.105,0.144,-0.01
POLR3B (UniProt Q9NW08),-0.05,0.017,-0.124,-0.009,-0.014,0.088,-0.022,0.111,0.104,-0.047
PHKG2 (UniProt P15735),0.417 (active),0.088,-0.064,-0.035,-0.007,0,0.122,0.052,0.023,-0.045
PRKAB2 (UniProt O43741),0.204,0.248,-0.077,0.162,0.186,0.099,-0.1,0.031,0.121,-0.47
PKN1 isoform 2 (UniProt Q16512),-0.508 (active),-0.141,-0.118,-0.128,0.039,0.042,0.024,0.024,-0.131,-0.157
PSMD12 (UniProt O00232),-0.001,0.019,-0.061,0.05,0.001,0.003,-0.012,-0.024,0.045,-0.09
PSMB4 (UniProt P28070),0.029,-0.01,0.068,0.01,-0.036,-0.019,0.008,0.002,0.022,-0.014
PRKCD (UniProt Q05655),-0.086,-0.05,-0.081,-0.031,0.024,0.031,0.006,0.045,-0.06,-0.083
POLR2A (UniProt P24928),-0.057,0.121,-0.049,-0.094,0.049,-0.067,-0.062,0.086,0.059,-0.05
PEA15 isoform 2 (UniProt Q15121),0.021,-0.118,-0.103,0.016,0.075,-0.009,0.049,0.045,-0.067,-0.209
PRKAG1 isoform 3 (UniProt P54619),-0.105,-0.033,-0.069,-0.045,0.017,0.071,0.04,0.016,-0.042,-0.091
PSMD7 (UniProt P51665),-0.04,0.001,-0.035,0.029,-0.049,-0.002,-0.048,0.016,0.051,-0.089
PSMC1 (UniProt P62191),0.011,0.029,0.014,0.043,-0.013,-0.013,-0.032,0.001,0.026,-0.047
PUM1 isoform 3 (UniProt Q14671),0,-0.032,-0.082,-0.015,0.034,0.108,-0.008,0.01,-0.028,-0.007
PECAM1 (UniProt P16284),0.005,0.092,0.034,0.053,-0.13,-0.057,0.033,-0.039,-0.064,-0.023
PKM (UniProt P14618),0.01,-0.029,0.011,-0.025,-0.013,-0.009,0.016,-0.016,-0.032,-0.02
